For assay [1], the target named is Sphingosine kinase 1 (Homo sapiens) (UniProt Q9NYA1). The settings on record: at 1 µM.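 Further: mean SPHK1 inhibition value reported from the GSK PKIS kinase panel screen.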
Assay [2] concerns the target T1, Sphingosine kinase 2 (Homo sapiens) (UniProt Q9NRA0).
T1 sequence (whole entry): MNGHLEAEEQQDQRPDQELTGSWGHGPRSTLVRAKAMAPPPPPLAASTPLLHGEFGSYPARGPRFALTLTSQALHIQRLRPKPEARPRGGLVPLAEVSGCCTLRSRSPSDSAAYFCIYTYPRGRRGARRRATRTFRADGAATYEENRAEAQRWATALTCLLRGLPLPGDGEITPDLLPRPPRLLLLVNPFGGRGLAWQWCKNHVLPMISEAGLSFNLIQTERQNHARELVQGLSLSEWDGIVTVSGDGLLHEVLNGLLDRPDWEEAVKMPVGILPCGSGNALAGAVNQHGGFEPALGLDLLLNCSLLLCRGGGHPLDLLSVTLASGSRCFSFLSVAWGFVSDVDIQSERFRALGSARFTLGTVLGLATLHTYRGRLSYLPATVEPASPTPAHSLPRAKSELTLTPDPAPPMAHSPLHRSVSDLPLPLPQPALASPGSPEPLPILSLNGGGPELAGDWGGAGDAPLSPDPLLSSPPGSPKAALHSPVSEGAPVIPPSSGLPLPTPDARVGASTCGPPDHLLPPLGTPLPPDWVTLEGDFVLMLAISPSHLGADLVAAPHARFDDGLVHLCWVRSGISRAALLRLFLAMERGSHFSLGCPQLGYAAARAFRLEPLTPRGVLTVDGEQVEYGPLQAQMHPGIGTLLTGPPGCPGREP
The settings on record: at 0.1 µM.

The target in assay [3] is T1, Sphingosine kinase 2 (Homo sapiens). The settings on record: at 1 µM.
In assay [4] the target is Casein kinase II subunit alpha (Homo sapiens) (UniProt P68400). To be noted: at 0.1 µM.
Casein kinase II subunit alpha (Homo sapiens), sequence (P68400 whole entry, looked up): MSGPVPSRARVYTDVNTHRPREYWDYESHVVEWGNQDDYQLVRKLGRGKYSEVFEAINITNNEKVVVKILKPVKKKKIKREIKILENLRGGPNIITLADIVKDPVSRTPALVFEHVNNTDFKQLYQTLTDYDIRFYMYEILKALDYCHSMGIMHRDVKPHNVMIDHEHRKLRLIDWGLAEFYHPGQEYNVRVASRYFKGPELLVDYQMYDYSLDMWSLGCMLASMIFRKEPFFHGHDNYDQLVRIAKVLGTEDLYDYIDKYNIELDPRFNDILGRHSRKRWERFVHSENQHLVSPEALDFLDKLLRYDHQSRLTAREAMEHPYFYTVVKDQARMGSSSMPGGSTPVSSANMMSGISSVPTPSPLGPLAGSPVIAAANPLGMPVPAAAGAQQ
Assay [5] has the same target. The settings on record: at 1 µM.
The target in assay [6] is T2, Inhibitor of nuclear factor kappa-B kinase subunit alpha (Homo sapiens) (UniProt O15111).
T2 sequence (whole entry): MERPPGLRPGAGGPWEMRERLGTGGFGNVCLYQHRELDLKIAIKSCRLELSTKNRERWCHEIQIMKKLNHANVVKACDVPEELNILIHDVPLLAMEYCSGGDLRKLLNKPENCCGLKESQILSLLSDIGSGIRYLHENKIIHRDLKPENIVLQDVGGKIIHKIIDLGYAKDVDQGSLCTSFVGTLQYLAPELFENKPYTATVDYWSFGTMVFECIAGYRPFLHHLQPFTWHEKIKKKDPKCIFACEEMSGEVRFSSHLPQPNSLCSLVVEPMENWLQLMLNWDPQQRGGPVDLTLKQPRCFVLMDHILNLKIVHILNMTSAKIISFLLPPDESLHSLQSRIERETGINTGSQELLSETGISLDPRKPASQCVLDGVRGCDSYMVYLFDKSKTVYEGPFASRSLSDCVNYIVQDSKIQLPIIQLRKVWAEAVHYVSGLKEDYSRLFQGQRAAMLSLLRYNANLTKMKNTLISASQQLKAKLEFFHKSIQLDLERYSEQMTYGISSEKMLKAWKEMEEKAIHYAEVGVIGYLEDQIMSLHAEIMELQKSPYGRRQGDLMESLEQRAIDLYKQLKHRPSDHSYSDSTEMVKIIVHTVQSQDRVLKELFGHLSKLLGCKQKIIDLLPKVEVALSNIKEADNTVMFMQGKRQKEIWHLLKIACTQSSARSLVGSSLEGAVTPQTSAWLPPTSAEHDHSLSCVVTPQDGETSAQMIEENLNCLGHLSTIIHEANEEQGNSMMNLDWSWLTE
The settings on record: at 0.1 µM.

Assay [7] addresses T2, Inhibitor of nuclear factor kappa-B kinase subunit alpha (Homo sapiens). To be noted: at 1 µM.
For assay [8], the target named is T3, Inhibitor of nuclear factor kappa-B kinase subunit beta (Homo sapiens) (UniProt O14920).
T3 sequence (whole entry): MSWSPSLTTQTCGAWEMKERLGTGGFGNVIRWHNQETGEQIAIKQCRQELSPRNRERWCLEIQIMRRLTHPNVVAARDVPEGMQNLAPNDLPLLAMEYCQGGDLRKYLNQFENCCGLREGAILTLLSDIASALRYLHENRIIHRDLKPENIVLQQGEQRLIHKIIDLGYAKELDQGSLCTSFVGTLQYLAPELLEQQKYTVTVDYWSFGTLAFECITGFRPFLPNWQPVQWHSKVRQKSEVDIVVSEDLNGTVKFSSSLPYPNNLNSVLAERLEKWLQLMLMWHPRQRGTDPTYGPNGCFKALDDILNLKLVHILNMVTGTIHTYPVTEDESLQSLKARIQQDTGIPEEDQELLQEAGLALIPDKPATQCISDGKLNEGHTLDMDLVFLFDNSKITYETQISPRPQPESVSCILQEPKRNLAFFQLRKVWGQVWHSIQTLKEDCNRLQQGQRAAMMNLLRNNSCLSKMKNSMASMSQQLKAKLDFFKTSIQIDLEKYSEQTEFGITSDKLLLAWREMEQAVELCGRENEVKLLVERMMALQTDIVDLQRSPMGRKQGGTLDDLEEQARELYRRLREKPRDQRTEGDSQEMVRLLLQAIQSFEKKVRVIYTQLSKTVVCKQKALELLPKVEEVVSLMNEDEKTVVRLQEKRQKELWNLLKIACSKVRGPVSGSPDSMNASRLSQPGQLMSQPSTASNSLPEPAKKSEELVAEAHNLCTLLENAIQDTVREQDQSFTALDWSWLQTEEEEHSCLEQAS
The settings on record: at 0.1 µM.

Assay [9] addresses T3, Inhibitor of nuclear factor kappa-B kinase subunit beta (Homo sapiens). To be noted: at 1 µM.
The target of assay [10] is T4, Inhibitor of nuclear factor kappa-B kinase subunit epsilon (Homo sapiens) (UniProt Q14164).
T4 sequence (whole entry): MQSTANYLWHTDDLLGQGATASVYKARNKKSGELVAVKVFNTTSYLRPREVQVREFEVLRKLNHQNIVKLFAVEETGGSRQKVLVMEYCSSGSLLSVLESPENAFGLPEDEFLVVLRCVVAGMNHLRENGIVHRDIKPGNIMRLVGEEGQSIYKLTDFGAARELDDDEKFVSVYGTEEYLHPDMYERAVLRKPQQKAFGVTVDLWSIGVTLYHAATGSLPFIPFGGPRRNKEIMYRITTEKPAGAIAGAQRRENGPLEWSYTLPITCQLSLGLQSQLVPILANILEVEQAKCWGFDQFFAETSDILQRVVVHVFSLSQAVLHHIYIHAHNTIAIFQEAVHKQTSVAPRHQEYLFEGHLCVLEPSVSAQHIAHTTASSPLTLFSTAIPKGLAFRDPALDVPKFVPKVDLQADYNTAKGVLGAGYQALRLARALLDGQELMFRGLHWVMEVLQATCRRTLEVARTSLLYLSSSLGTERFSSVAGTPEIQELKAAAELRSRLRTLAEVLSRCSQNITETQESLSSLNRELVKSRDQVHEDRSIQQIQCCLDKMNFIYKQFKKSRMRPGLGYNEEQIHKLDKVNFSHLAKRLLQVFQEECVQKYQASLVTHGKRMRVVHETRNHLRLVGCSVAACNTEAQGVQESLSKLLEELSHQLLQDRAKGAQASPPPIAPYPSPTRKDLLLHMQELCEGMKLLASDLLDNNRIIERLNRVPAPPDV
The settings on record: at 0.1 µM.

In assay [11] the target is T4, Inhibitor of nuclear factor kappa-B kinase subunit epsilon (Homo sapiens). To be noted: at 1 µM.
For assay [12], the target named is T5, Serine/threonine-protein kinase Nek1 (Homo sapiens) (UniProt Q96PY6).
T5 sequence (whole entry): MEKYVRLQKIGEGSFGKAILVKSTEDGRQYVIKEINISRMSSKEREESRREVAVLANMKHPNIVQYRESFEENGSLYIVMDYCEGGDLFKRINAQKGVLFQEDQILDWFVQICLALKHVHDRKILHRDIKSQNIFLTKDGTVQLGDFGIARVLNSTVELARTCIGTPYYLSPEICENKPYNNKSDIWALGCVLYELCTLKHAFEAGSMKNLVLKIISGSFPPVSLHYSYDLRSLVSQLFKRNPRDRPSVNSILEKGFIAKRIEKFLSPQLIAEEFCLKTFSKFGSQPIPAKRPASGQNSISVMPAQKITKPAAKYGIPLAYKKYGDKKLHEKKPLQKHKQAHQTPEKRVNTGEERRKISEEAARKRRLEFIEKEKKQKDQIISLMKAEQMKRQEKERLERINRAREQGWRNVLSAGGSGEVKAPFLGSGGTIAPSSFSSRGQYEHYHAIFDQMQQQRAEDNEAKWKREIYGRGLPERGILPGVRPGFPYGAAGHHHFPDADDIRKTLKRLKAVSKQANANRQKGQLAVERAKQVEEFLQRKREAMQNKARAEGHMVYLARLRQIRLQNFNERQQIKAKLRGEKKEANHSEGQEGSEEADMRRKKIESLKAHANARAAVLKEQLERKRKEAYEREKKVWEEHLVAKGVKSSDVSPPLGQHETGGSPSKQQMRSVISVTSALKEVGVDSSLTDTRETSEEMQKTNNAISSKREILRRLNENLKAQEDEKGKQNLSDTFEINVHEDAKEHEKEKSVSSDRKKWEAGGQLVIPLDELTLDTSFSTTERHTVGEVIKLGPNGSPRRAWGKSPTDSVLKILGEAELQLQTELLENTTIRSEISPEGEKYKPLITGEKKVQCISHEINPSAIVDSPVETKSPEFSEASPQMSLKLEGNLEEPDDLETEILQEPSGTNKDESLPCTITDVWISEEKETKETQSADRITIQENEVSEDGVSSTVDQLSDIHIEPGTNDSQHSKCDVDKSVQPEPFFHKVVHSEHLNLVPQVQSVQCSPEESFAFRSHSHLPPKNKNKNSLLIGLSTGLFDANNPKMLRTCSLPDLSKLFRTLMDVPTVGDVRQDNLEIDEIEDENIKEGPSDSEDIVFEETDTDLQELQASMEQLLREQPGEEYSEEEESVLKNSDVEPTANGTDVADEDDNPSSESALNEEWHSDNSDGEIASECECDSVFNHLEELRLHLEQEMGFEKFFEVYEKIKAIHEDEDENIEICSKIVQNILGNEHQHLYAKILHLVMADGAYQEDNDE
To be noted: at 0.1 µM.

Assay [13] concerns the target T5, Serine/threonine-protein kinase Nek1 (Homo sapiens). The settings on record: at 1 µM.
The target of assay [14] is T6, Serine/threonine-protein kinase Nek2 (Homo sapiens) (UniProt P51955).
T6 sequence (whole entry): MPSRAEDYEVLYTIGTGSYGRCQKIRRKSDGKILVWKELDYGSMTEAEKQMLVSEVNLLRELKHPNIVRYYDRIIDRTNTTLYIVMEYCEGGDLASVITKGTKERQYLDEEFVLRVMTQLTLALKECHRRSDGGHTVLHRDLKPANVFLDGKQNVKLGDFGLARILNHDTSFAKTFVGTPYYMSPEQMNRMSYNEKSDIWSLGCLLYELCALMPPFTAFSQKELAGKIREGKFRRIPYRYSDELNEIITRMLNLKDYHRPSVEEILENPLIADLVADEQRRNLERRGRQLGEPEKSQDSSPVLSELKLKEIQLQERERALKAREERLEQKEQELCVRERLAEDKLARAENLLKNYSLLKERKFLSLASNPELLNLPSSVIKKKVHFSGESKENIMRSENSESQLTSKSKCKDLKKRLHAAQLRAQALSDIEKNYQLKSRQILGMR
The settings on record: at 0.1 µM.

Assay [15] addresses T6, Serine/threonine-protein kinase Nek2 (Homo sapiens). The settings on record: at 1 µM.
For assay [16], the target named is Serine/threonine-protein kinase Nek6 (Homo sapiens) (UniProt Q9HC98). The settings on record: at 0.1 µM.
Serine/threonine-protein kinase Nek6 (Homo sapiens), sequence (Q9HC98 whole entry): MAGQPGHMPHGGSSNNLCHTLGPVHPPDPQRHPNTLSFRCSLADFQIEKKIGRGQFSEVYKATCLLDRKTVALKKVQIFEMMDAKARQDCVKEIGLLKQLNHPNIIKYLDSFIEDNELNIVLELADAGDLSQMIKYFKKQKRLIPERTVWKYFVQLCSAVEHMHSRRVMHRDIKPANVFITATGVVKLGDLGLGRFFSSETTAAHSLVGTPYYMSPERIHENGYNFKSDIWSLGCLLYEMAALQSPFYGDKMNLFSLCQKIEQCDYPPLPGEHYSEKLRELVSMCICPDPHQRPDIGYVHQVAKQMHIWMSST
Assay [17] has the same target. To be noted: at 1 µM.
The target of assay [18] is Serine/threonine-protein kinase Nek7 (Homo sapiens) (UniProt Q8TDX7). The settings on record: at 0.1 µM.
Serine/threonine-protein kinase Nek7 (Homo sapiens), sequence (Q8TDX7 whole entry, looked up): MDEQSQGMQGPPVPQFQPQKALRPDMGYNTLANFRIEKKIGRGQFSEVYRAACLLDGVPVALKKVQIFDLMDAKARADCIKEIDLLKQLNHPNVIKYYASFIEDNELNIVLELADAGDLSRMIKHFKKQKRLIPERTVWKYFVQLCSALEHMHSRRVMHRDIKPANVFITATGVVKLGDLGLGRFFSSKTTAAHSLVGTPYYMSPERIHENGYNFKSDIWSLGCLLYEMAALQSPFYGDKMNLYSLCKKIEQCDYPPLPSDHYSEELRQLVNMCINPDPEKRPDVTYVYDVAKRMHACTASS
The target is the same in assay [19]. The settings on record: at 1 µM.
Assay [20] has as its target T7, Serine/threonine-protein kinase Nek9 (Homo sapiens) (UniProt Q8TD19).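 Further: reported value is the mean percent inhibition of NEK9.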
T7 sequence (whole entry): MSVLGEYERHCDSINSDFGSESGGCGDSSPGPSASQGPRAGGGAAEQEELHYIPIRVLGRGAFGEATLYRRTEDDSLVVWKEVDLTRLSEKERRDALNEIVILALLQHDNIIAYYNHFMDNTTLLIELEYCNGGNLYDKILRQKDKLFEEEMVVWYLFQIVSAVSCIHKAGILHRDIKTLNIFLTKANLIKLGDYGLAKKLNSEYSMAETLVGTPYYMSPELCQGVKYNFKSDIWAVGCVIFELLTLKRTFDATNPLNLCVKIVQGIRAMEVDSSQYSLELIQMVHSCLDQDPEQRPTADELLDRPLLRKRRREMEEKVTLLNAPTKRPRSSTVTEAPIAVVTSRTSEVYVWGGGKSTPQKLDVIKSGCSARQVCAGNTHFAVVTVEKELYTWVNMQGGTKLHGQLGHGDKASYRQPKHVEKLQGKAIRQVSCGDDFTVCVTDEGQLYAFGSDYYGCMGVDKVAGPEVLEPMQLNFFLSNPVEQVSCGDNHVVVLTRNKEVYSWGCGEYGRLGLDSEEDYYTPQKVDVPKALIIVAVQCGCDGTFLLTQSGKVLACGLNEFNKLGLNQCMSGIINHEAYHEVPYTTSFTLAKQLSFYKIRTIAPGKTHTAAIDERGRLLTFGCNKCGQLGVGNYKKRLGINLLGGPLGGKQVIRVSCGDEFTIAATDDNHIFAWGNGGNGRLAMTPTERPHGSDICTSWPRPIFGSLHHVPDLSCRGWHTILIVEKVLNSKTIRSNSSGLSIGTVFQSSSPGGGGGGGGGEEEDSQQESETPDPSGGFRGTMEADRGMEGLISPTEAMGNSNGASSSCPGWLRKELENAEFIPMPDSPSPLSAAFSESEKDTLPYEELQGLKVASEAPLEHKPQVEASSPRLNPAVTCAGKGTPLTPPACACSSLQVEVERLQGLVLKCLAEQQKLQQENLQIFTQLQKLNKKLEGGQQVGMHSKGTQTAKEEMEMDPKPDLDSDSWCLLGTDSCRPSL
To be noted: at 0.1 µM.

Sphingosine kinase 1 (Homo sapiens), sequence (Q9NYA1 whole entry): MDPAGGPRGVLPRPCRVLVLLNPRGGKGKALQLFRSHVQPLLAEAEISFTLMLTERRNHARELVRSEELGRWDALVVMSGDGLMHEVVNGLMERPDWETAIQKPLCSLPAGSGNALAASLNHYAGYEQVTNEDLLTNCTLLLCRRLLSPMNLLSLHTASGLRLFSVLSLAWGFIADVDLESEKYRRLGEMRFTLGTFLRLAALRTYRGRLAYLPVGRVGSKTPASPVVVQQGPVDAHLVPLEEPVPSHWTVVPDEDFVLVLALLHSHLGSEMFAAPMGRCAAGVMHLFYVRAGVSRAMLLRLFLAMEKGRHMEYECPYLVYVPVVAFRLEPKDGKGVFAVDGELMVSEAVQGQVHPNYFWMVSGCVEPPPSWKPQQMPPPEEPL

As to `COC(=O)c1sc(-n2cnc3cc(OC)c(OC)cc32)cc1OCc1ccccc1C(F)(F)F`, the inhibition in assay [1] is 1.91%; in assay [2] it was 0.14%; in [3], -2.19%; in assay [4] it was 0.66%; in [5], -0.18%; in assay [6], 3.9%. Further, the inhibition came to 5.32% in [7]; 5.59% in assay [8]; 4.11% in assay [9]; 3.88% in assay [10]; 8.59% in assay [11]; 2.43% in [12]. In addition, the inhibition in assay [13] was 0.28%; in assay [14] it was 4.46%; in assay [15], 3.83%; in assay [16] it was -0.01%; in assay [17], -1.32%; in assay [18], 6.92%. Further, the results for the inhibition in assay [19] and in [20] were 4.66% and 6.87%, respectively.

As a reminder, the inhibition is the relative decrease from the control value, in per cent.
